Experimental data as given in PubChem BioAssay (NCATS).
Results filed as inconclusive are left out. The source made the active and inactive calls. Calls follow the shape of the dose curve; as a rule, active = well fitted curve in the direction sought with a large enough effect; inconclusive = small, poorly fitted or top-dose-only effect, or another doubt; inactive = no such curve, though single readings can be large; an effect the other way counts as inactive or inconclusive.

Key:
[1] = qHTS of pediatric cancer cell lines to identify multiple opportunities for drug repurposing: Primary screen for TC32 cells (AID 1347089); also: nearly all actives have a fitted effect of over 60% in size; also: potency is read from the fitted curve at half-maximal effect
Summary of the method: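 A viability screen of TC32 cells was run over 48 h, with primary MIPE doses spanning 0.78 nM–46 µM and NPC doses 0.59 nM–46 µM. ATP luminescence (CellTiter-Glo) served as the read-out.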

[2] = qHTS of pediatric cancer cell lines to identify multiple opportunities for drug repurposing: Primary screen for DAOY cells (AID 1347090); also: nearly all actives have a fitted effect of over 55% in size; also: potency is read from the fitted curve at half-maximal effect
Summary of the method: (§1)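 Viability measured as metabolically active cells via CellTiter-Glo luminescence following 48 hours of compound exposure, 11-point dilutions in confirmatory testing. 500-1,000 cells/well plated 5 hours before dosing; controls were DMSO and 2.3 µM bortezomib.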

[3] = qHTS of pediatric cancer cell lines to identify multiple opportunities for drug repurposing: Primary screen for U-2 OS cells (AID 1347096); also: nearly all actives have a fitted effect of over 50% in size
Summary of the method: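 Viability after 48 h compound treatment at 37C, 500-1,000 cells/well, read as ATP luminescence with CellTiter-Glo. Primary screens used 11-point (MIPE, 0.78 nM-46 µM) or 8-point (NPC, 0.59 nM-46 µM) final concentrations; follow-up screens used 11-point dilutions.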

[4] = qHTS of pediatric cancer cell lines to identify multiple opportunities for drug repurposing: Primary screen for SJ-GBM2 cells (AID 1347091); also: potency is read from the fitted curve at half-maximal effect
Summary of the method: as §1

[5] = qHTS of pediatric cancer cell lines to identify multiple opportunities for drug repurposing: Primary screen for A673 cells (AID 1347092); also: nearly all actives have a fitted effect of over 45% in size; also: potency is read from the fitted curve at half-maximal effect
Summary of the method: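 Titration-based qHTS on A673 cells: MIPE compounds spanned 11 points (0.78 nM to 46 µM final), NPC compounds 8 points (0.59 nM to 46 µM final). Viability after 48 h was measured by ATP luminescence.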

[6] = qHTS of pediatric cancer cell lines to identify multiple opportunities for drug repurposing: Primary screen for BT-37 cells (AID 1347094); also: potency is read from the fitted curve at half-maximal effect
Summary of the method: (§2)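 Plated cells (500-1,000 per well, growth media) were allowed to settle for 5 hours, treated with compound dilutions for 48 hours, then lysed with CellTiter-Glo for 15 min at room temperature before luminescence reading.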

[7] = qHTS of pediatric cancer cell lines to identify multiple opportunities for drug repurposing: Primary screen for NB-EBc1 cells (AID 1347095); also: potency is read from the fitted curve at half-maximal effect
Summary of the method: as §2

[8] = qHTS of pediatric cancer cell lines to identify multiple opportunities for drug repurposing: Primary screen for SK-N-MC cells (AID 1347093); also: potency is read from the fitted curve at half-maximal effect
Summary of the method: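 Metabolically active cells were quantified by ATP-dependent luminescence (CellTiter-Glo, 15 min at room temperature) following 48 h treatment. Cells had been plated at 500-1,000 per well and settled for 5 h beforehand.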

[9] = qHTS of pediatric cancer cell lines to identify multiple opportunities for drug repurposing: Primary screen for Saos-2 cells (AID 1347097); also: potency is read from the fitted curve at half-maximal effect; nearly all actives have a fitted effect of over 40% in size
Summary of the method: as §2

Measured: Potency

O=C(Nc1cccc2c(=O)cc(-c3nn[nH]n3)oc12)c1ccc(OCCCCc2ccccc2)cc1
inactive: [1] | [2] | [3]

CCC[C@H](Nc1nc(-c2ccc(NC(=O)NCC)c(OC)c2)ncc1C)c1cccnc1
active: [1] 0.093 µM | [4] 0.0105 µM | [5] 0.0187 µM | [6] 0.0137 µM | [7] 0.0066 µM

CCOC(=O)c1c(CSc2ccccc2)n(C)c2cc(Br)c(O)c(CN(C)C)c12
inactive: [1] | [5] | [7] | [3]

O=S(=O)(NCCNCC=Cc1ccc(Br)cc1)c1cccc2cnccc12
active: [4] 11.8 µM | [5] 11.8 µM | [7] 16.6 µM

CC(C)N(CCCNC(=O)Nc1ccc(C(C)(C)C)cc1)C[C@H]1O[C@@H](n2cc(Br)c3c(N)ncnc32)[C@H](O)[C@H]1O
active: [5] 18.7 µM | [6] 24.3 µM
inactive: [1] | [7] | [3]

C[C@@]1(C(=O)Nc2ccc(F)nc2)CCCN1c1nc(Nc2cc(C3CC3)[nH]n2)c2cccn2n1
active: [1] 0.165 µM | [4] 0.187 µM | [5] 0.0935 µM | [8] 0.001 µM | [7] 0.0264 µM | [9] 1.05 µM
inactive: [3]

C[C@@H]1CC=CC=CC=CC=C[C@@H](O[C@@H]2O[C@H](C)[C@@H](O)[C@H](N)[C@H]2O)C[C@@H]2O[C@](O)(C[C@@H](O)C[C@@H]3O[C@@H]3C=CC(=O)O1)C[C@H](O)[C@@H]2C(=O)O
active: [2] 7.43 µM | [8] 8.33 µM
inactive: [1] | [4] | [3]

CCN1CCC(n2cc(CNc3cc(Cl)c4ncc(C#N)c(Nc5ccc(F)c(Cl)c5)c4c3)nn2)CC1
active: [4] 18.7 µM | [5] 14.8 µM | [6] 24.3 µM | [7] 23.5 µM | [9] 14.8 µM
inactive: [1] | [3]
